Mdm2-MdmX inh: human Mdm2/MdmX binding inhibition; O15151+Q00987; SaOS-2 split-luciferase Mdm2/MdmX complementation, luminescence; inhibition, % at 8 µM; actives 3% (n = 330,000);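 active = inhibition of at least 50% at 8 µM in the primary screen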
Target sequence (O15151 whole entry, looked up): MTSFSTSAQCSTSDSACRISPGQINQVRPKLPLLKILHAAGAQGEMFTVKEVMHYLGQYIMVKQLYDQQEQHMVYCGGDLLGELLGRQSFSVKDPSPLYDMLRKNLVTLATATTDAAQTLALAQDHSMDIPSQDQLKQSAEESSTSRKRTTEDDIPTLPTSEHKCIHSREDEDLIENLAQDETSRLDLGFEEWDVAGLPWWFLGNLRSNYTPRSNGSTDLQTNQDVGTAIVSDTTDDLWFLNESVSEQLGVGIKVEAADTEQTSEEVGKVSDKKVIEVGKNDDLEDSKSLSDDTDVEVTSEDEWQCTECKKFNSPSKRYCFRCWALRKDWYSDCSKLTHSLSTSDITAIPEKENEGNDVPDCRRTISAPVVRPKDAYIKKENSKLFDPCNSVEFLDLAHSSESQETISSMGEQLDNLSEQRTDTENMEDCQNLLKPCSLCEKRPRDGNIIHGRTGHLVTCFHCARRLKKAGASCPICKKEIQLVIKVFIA
Target sequence (Q00987 whole entry, looked up): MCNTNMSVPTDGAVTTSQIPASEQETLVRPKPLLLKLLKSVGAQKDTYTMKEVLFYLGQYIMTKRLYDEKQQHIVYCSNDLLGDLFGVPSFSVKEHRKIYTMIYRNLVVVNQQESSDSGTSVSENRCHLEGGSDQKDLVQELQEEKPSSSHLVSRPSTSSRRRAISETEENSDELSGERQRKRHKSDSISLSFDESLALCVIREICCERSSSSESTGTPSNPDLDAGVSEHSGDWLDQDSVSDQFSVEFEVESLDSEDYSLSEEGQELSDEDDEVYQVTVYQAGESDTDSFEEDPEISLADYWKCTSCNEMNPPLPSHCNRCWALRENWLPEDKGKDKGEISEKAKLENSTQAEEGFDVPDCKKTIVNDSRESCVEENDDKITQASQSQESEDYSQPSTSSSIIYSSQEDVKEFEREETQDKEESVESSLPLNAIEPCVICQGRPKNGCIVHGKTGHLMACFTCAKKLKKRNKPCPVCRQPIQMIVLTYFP
tim10-1 inh: inhibits growth of tim10-1 mutant yeast; S. cerevisiae tim10-1 ts strain growth, BacTiter-Glo, 24 h; actives 2.2% (n = 330,000); AID 463190; inhibition, % at 20 µM;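 active = inhibition of at least 40%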;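 note: mutant grown at 25 °C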
tim23-1 inh: growth inhibitors of tim23-1 mutant yeast; AID 463212; inhibition, % at 20 µM; actives 1.3% (n = 330,000); S. cerevisiae tim23-1 growth, BacTiter-Glo luminescence, 24 h;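 active = growth inhibition of the mutant yeast at or above 50%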;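 note: temperature-sensitive mutant grown at 25 °C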
TIM10 inh: growth inhibitors of TIM10 yeast strain; S. cerevisiae TIM10 strain growth, BacTiter-Glo luminescence, 24 h; inhibition, % at 10 µM; actives 1.4% (n = 330,000); AID 463195;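 active = inhibition of 40% or more at the single tested concentration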;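 note: wild-type TIM10 isogenic control strain grown at permissive 25 °C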
MPTP block: inhibitors of mitochondrial permeability transition pore; isolated mouse mitochondria, Ca2+ swelling absorbance, 30 min; inhibition, % at 10 µM; actives 1.4% (n = 360,000);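 active = inhibition of 50% or more, scaled per plate between neutral and stimulator controls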
TIM10 conf: confirmation of TIM10 yeast growth inhibitors; shares compounds with TIM10 inh; S. cerevisiae tim10 strain growth, BacTiter-Glo luminescence, 24 h; inhibition, % at 10 µM; actives 63% (n = 4,600); AID 463215;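 active = inhibition of yeast growth at or above a set limit in either of two replicates at 10 µM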; note: this counterscreen used the strain with wild-type TIM10
Of the large screens only hits and unclear results are named; the others gave an inactive call (follow-up assays come after a bar, where shown). Shown are actives, neighbours in structure and some others; about 6.3% of the full set was active somewhere.

COc1cc2c(C(=O)N3CCN(c4ccccc4C)CC3)c(C)oc2cc1Br	TIM10 inh 52 | TIM10 conf 35
COc1cc(OC)c(NC(=S)Nc2cccc(C(C)=O)c2)cc1Cl	none
CC(C)c1nc(NCc2ccccc2)c(C#N)c2c1CCCC2	none
CC(=O)N1CC(=O)N(Cc2ccccc2)/C(=C/c2ccccc2)C1=O	TIM10 inh 44 | TIM10 conf 40
CC(C)C(c1nnnn1C1CCCCC1)N1CCc2ccccc21 (stereo unspecified)	TIM10 inh 46 | TIM10 conf 31
Cc1ccc2c(c1)c1nc3ccccc3nc1n2CCN1CCOCC1	TIM10 inh 48 | TIM10 conf inactive
CC(CCl)n1c(=O)c2ccccc2n1C(=O)c1ccccc1 (stereo unspecified)	none (no result: Mdm2-MdmX inh, tim10-1 inh, tim23-1 inh, TIM10 inh)
CC(C)Cn1c(C(C)C)nc([N+](=O)[O-])c1S(=O)(=O)c1ccc(F)cc1	TIM10 inh 40 | TIM10 conf inactive
Cc1cccc(C)c1-n1nnnc1C1(C)CCC(=O)N1CCc1ccc(O)cc1 (stereo unspecified)	none (no result: Mdm2-MdmX inh, tim10-1 inh, tim23-1 inh, TIM10 inh)
O=[N+]([O-])c1cccc(-c2ccc(/C=N/NC(=S)Nc3ccccc3)o2)c1	TIM10 inh 47 | TIM10 conf 48
Cc1ccc(NC(=O)COC(=O)c2ccc3c(c2)C(=O)N(CCc2ccccc2)C3=O)c(C)c1	TIM10 inh 41 | TIM10 conf inactive
CCc1nc2c(cnn2-c2ccc(Cl)cc2)c(=O)n1-c1ccc(OC)cc1	TIM10 inh 42 | TIM10 conf inactive
CCCCN(C(=O)CCN1C(=O)C2CC=CCC2C1=O)c1c(N)n(CCCC)c(=O)[nH]c1=O (stereo unspecified)	none (no result: Mdm2-MdmX inh, tim10-1 inh, tim23-1 inh, TIM10 inh)
COc1ccc(OC)c(NC(=S)NCCC(c2ccccc2)c2ccccc2)c1	TIM10 inh 46 | TIM10 conf inactive
CCN(C(=O)c1ccc2c(c1)OCO2)C12CC3CC(CC(C3)C1)C2	none
O=C(/C=C/c1ccc(Br)cc1)c1ccc(NC(=O)c2ccco2)cc1	TIM10 inh 41 | TIM10 conf inactive
CC(C)C(=O)Nc1ncc(Cc2ccc(Cl)cc2)s1	TIM10 inh 47 | TIM10 conf 34
Cc1ccc(C)c(NCCCCCCCC(=O)O)c1	none (no result: Mdm2-MdmX inh, tim10-1 inh, tim23-1 inh, TIM10 inh)
COC(=O)[C@@]12C[C@@H](CC(=O)NCc3ccc(OC)c(OC)c3)C(=O)N(Cc3cccc4ccccc34)C1=CCC(C)(C)C2	none (no result: Mdm2-MdmX inh, tim10-1 inh, tim23-1 inh, TIM10 inh)
CCC/C=C/c1ccc(CN2C(C(C)C)C(=O)N(Cc3cn(Cc4ccco4)nn3)CCS2(=O)=O)cc1 (stereo unspecified)	none (no result: Mdm2-MdmX inh, tim10-1 inh, tim23-1 inh, TIM10 inh)
N/C(=N\OC(=O)c1ccccc1[N+](=O)[O-])c1cccnc1	none
Fc1cccc(Cl)c1C1Nc2cccc3cccc(c23)N1	none
Cc1ccccc1C1=N/C(=C/c2cccs2)C(=O)O1	TIM10 inh 51 | TIM10 conf inactive
CCN1CCN(c2nc(N)c([N+](=O)[O-])c(Nc3cccc(C)c3)n2)CC1	none
CC(C)N(Cc1nc(-c2ccccc2)no1)C(=O)C(Cl)(Cl)Cl	TIM10 inh 41 | TIM10 conf inactive
CS(=O)(=O)Nc1ccc(C2=NN(C(=O)c3ccco3)C(c3ccco3)C2)cc1 (stereo unspecified)	none
C=CCNC(=S)N/N=C/c1cccc([N+](=O)[O-])c1	TIM10 inh 47 | TIM10 conf 40
CN1CC(O)(C(O)C(O)C(O)CO)SC1=S (stereo unspecified)	none (no result: Mdm2-MdmX inh, tim10-1 inh, tim23-1 inh, TIM10 inh)
Cc1cc(Oc2nnnn2-c2ccccc2)ccc1Cl	TIM10 inh 40 | TIM10 conf 30
CC(=O)C(=Cc1cccc(C#N)c1)C(=O)c1ccccc1	none (no result: Mdm2-MdmX inh, tim10-1 inh, tim23-1 inh, TIM10 inh)
O=C(c1ccc([N+](=O)[O-])o1)N1CCN(c2nc3ccc(F)cc3s2)CC1	TIM10 inh 40 | TIM10 conf 81
CC(=O)N1CCOC12CCN(Cc1ccccc1)CC2	none (no result: Mdm2-MdmX inh, tim10-1 inh, tim23-1 inh, TIM10 inh)
O=[N+]([O-])c1ccc(Sc2n[nH]c(-c3ccccc3)n2)nc1	TIM10 inh 45 | TIM10 conf inactive
Cc1ccc(S(=O)(=O)NCc2ccccc2)cc1	none
Cn1c(SCc2ccc(C#N)cc2)nnc1-c1cccc(Cl)c1	TIM10 inh 45 | TIM10 conf inactive
COc1ccc(OCC2NCCc3cc(OC)c(OC)cc32)cc1 (stereo unspecified)	none
Cc1ccc(Cc2cnc(NC(=O)c3ccco3)s2)cc1	none | TIM10 conf 40
Cc1ccc(C(=O)c2oc3ccccc3c2N)cc1	TIM10 inh 47 | TIM10 conf inactive
COc1ccc(NS(=O)(=O)c2ccc3c(c2)oc(=O)n3C)c(OC)c1	none
Cc1ccc(C(O)P(=O)(OC2CCCCC2)OC2CCCCC2)cc1 (stereo unspecified)	TIM10 inh 40 | TIM10 conf 39
Cn1c2ccc(Br)cc2c2nnc(SCC(=O)O)nc21	TIM10 inh 60 | TIM10 conf 75
O=C(N/N=C/c1ccncc1)c1cc2ccccc2o1	TIM10 inh 43 | TIM10 conf 36
COc1cccc(NC(=O)CSc2nc3c(sc4ccccc43)c(=O)n2CCN(C)C)c1	none
CC1(C(=O)N2CC3(CC(c4cccc(NC(=O)CC(c5ccccc5)c5ccccc5)c4)=NO3)C[C@@H]2C(N)=O)CC1 (stereo partly specified)	TIM10 inh 96 | TIM10 conf inactive
Cc1cc(=O)c2c(o1)C(=O)c1occc1C2=O	none (no result: Mdm2-MdmX inh, tim10-1 inh, tim23-1 inh, TIM10 inh)
N#CC1=C(N)Oc2cc(O)ccc2C1c1cccnc1 (stereo unspecified)	none
Fc1ccc(Oc2nnnn2-c2ccccc2)cc1	none
COc1ccc(C(=O)N2CC3(CC(c4cccc(NC(=O)CC(c5ccccc5)c5ccccc5)c4)=NO3)C[C@H]2C(N)=O)cc1 (stereo partly specified)	TIM10 inh 96 | TIM10 conf inactive
CCn1cc(C(=O)NCc2ccco2)c(=O)c2cc(S(=O)(=O)N3CCc4ccccc4C3)ccc21	none
CCOC(=O)C1(C)CCCN1C(=O)c1ccc(OC)c(OC)c1 (stereo unspecified)	none (no result: Mdm2-MdmX inh, tim10-1 inh, tim23-1 inh, TIM10 inh)
CCCCC1CC2=C(C(=O)OC(C)(C)O2)C(c2ccc(Cl)cc2)O1 (stereo unspecified)	none (no result: Mdm2-MdmX inh, tim10-1 inh, tim23-1 inh, TIM10 inh)
O=c1oc(-c2ccccc2)nc2sc3c(c12)CCC3	TIM10 inh 42 | TIM10 conf inactive
O=C1NC[C@@H](CCCCN2C[C@H](Cc3ccc(O)cc3)N(Cc3ccccc3)C(=O)C2=O)N(CC2CCCCC2)C1=O	none (no result: Mdm2-MdmX inh, tim10-1 inh, tim23-1 inh, TIM10 inh)
N#CCC(=O)N/N=C\c1ccccc1OC/C=C/c1ccccc1	none
CC1=C/C(=N\NC(=S)NCCc2ccccc2)CC(C)(C)C1	TIM10 inh 43 | TIM10 conf inactive
O=c1[nH]cc(S(=O)(=O)N2CCN(c3ccccc3F)CC2)c(=O)[nH]1	none (no result: Mdm2-MdmX inh, tim10-1 inh, tim23-1 inh, TIM10 inh)
Cc1ccc2c(c1)C(=O)C(=O)N2CC(=O)OC(C)C	none
COc1ccc(CNC(=O)[C@@H]2CC=C[C@@H]3CCN(Cc4ccc(Cl)c(Cl)c4)C(=O)[C@@H]32)cc1	none
CC(C)N(Cc1nc(-c2ccccc2)no1)C(=O)C(C)(C)C	none
c1ccc2c(c1)C1=NCCN1c1ccccc1-2	none (no result: Mdm2-MdmX inh, tim10-1 inh, tim23-1 inh, TIM10 inh)
COc1ccc(OC)c(NC(=S)NCc2ccccc2OC)c1	none

From PubChem
